In the supplement of paper PMC10681739 one finds TF binding intensity data, which are given here for 40 sequences.

The test has as its target T1, ETS1 (UniProt P14921).
T1 sequence: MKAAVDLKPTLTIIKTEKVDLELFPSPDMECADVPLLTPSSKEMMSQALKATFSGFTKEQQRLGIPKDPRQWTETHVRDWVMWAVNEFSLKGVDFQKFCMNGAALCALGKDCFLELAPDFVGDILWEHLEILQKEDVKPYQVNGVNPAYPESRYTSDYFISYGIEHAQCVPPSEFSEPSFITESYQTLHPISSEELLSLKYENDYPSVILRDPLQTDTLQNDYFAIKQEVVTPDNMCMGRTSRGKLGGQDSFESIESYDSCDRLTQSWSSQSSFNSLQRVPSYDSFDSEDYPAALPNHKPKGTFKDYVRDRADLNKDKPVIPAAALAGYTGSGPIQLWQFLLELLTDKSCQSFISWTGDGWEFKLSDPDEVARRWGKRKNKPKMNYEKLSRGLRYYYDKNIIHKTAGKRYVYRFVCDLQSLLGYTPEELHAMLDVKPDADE
Nature of the test: TF binding intensity (PBM fluorescence), negative control probe (arbitrary fluorescence units); higher = stronger binding. The procedure:
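gcPBM negative-control 36-bp genomic probes lacking TF binding sites. Each was incubated with recombinant human ETS1 or RUNX1 alone and detected by antibody fluorescence. Values are medians over replicate spots (4 spots for the ETS1-RUNX1 arrays, 3 for the ETS1-ETS1 array). The probes sit in constant array flanks that are not printed.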
As for “ACGAAAGTAAACAGTACTAGGTGCAGGGGCTTTAAT (protein concentration 10 nM)”, the TF binding intensity is 117.

Turning to “TTTCTTCACACCACAAGCAGAGAGCAGCGAGAGAGA (protein concentration 10 nM)”, the TF binding intensity worked out at 136.

As for “AGTCTAGTTTTGCTCTTTAAAATCACCATCTGTATC (protein concentration 10 nM)”, the TF binding intensity was 138.

For the sequence “TCTGAATGCTAAGCTCATCGAAGACGCCCAGCACTT (protein concentration 10 nM)”, the TF binding intensity worked out at 123.

With “AGAGAATCTGATTGGTTGTTGACCTTTGGGACAAGT (protein concentration 10 nM)”, the TF binding intensity was 105.

“CTTGACAGAGGTATGTGCTAGGATTGAATATGTGGG (protein concentration 10 nM)” came in with a TF binding intensity of 131.

In the case of “GTGAATTCAAAACAACCCACAGTTTTAATTCTCTGT (protein concentration 1 nM)”, the TF binding intensity was 452.

“ACGGAGCTTGCTCTGGCCATCTCTGTCCCTGCCTGT (protein concentration 10 nM)” returned a TF binding intensity of 102.

“TAGGTTCTAGCCTGCTTAGCTAGAGTTTAGTTTATT (protein concentration 10 nM)”: the TF binding intensity came out at 110.

On to “GAAGCAAGGATAATTAACTTCTACCAGTGATCCCCA (protein concentration 10 nM)”, for which the TF binding intensity came out at 124.

As for “ACCTCCCACTTGGCTCCCAGGTGGGTGCAGTGAGGC (protein concentration 10 nM)”, the TF binding intensity was found to be 155.

With “GAAGCCAGTGAGCCAGGAGTGCTGATTGGTTAGGGA (protein concentration 10 nM)”, the TF binding intensity amounted to 107.

Consider “CATTAGATTCTCATAAGGAGCATAACCTAGATCCCT (protein concentration 10 nM)”, for which the TF binding intensity stood at 104.

“AAAGGCAGATCTCCAAATCTCCAGGCCTGCTCGTTG (protein concentration 10 nM)” displayed a TF binding intensity of 96.1.

As to “CTCGCGGCGCACTCCCAGAGGCTGGGGGGCCGGGGC (protein concentration 10 nM)”, the TF binding intensity was 183.

Turning to “CCTCGGGGGCCAATGTGTGCCTGTGGTGTGCGATTC (protein concentration 10 nM)”, the TF binding intensity amounted to 121.

In turn, “CATATAACTGGTAGAACATCAGGTGTGGGTGGATCA (protein concentration 10 nM)” came in with a TF binding intensity of 111.

For “TCTTTATCTGTCAGTACCACACTGTCTATTCTCCCA (protein concentration 1 nM)”, the TF binding intensity was 502.

As for “CTCCTAATTCTGCATGCAACACTCTCCAGAGAGCTG (protein concentration 10 nM)”, the TF binding intensity was found to be 136.

In the case of “TCCGATGTTACCTGGGCTGGGCCATGGAGAATGGCG (protein concentration 10 nM)”, the TF binding intensity was determined as 112.

In turn, “GCAGCTCTAGTTTCTACCACACCAATGGGAGGGATC (protein concentration 1 nM)” had a TF binding intensity of 320.

For the sequence “TTATGAACTGTATCATGTGGTTTGAGTTTAATTTGG (protein concentration 1 nM)”, the TF binding intensity worked out at 487.

As for “ACCTGGGTCTCTGACAGACACCCCAAACTTCAGTTC (protein concentration 10 nM)”, the TF binding intensity came out at 102.

“CCGACACTCCATGAGTTAGTTCAGTCCTCTGACACC (protein concentration 10 nM)” yielded a TF binding intensity of 150.

Consider “AGGTGATATCTATCCCTTTCATTTCTTCTGAACAGG (protein concentration 10 nM)”, for which the TF binding intensity was 114.

“GCAGTGAGCTGAGATCACACCATTGCACTCCAGCCT (protein concentration 10 nM)” registered a TF binding intensity of 135.

For “AAAACAAACAAACCAAACAACACAACAGAAGTTTTC (protein concentration 10 nM)”, the TF binding intensity stood at 150.

“CACAGGTTCTTCTTCAAGGGCAGGGCACTGCACCTT (protein concentration 10 nM)” returned a TF binding intensity of 110.

Sequence “GATGCTTTTGTCCCACTAGGGCTCGTGCCTTAGTGA (protein concentration 10 nM)” had a TF binding intensity of 112.

In the case of “CTACAAGTCGTGAAGGGGCGAGGCGCAAAAGCGTAG (protein concentration 10 nM)”, the TF binding intensity was found to be 125.

In turn, “TATAAGGGGCTTTTCCCCTTTGGCTCAGCACTTCTC (protein concentration 10 nM)” came in with a TF binding intensity of 116.

Consider “AGTTCAAAAAAGCCCAAATGCTATAGGGACAACAAC (protein concentration 10 nM)”, for which the TF binding intensity stood at 148.

The sequence “CTAAATGGCATCTGATGTGGTATCTCTCCTCAGTTC (protein concentration 1 nM)” displayed a TF binding intensity of 455.

In turn, “ACCTGTGAATAGACTGACCAAATGCAAGCTGGACCA (protein concentration 10 nM)” had a TF binding intensity of 111.

“GTTTTGCAACTCTTATTCCAAGTGGACACCCAGAAA (protein concentration 10 nM)” displayed a TF binding intensity of 140.

“AAAACTAAAAGTAGAACCACCATATGATCCAGTAAT (protein concentration 1 nM)” came in with a TF binding intensity of 504.

Turning to “TGACCGGCGCCGACCCGGGGCGCCGAGAGGCCCACC (protein concentration 10 nM)”, the TF binding intensity is 115.

In the case of “GGGGCCTCGAAGGTCCTCCTGGACTGCAAGAGAGGA (protein concentration 10 nM)”, the TF binding intensity turned out to be 131.

For “CCACGCTTTGCCAGCACTTTCCCCTGCCTCGTCTGT (protein concentration 10 nM)”, the TF binding intensity was 119.

Sequence “CCCTAAGCGCCTGCGCACATTTGCGCATCGCTCTGC (protein concentration 10 nM)” returned a TF binding intensity of 109.
